Measured values: PubChem BioAssay (NCATS)
Results filed as inconclusive are left out. Calls of active or inactive are those of the source. Unless noted, calls follow the shape of the dose curve; as a rule, active = well fitted curve in the direction sought with a large enough effect; inconclusive = small, poorly fitted or top-dose-only effect, or another doubt; inactive = no such curve, though single readings can be large; an effect the other way counts as inactive or inconclusive.

Legend:
[1] = molecular target: Bile acid receptor (Homo sapiens) (UniProt Q96RI1); assay: qHTS assay for small molecule agonists of farnesoid X receptor signaling (AID 588527; calls by dose curve;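 also: series mostly up to about 77 µM; 0% = vehicle basal and 100% = reference agonist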); conditions: HEK293T FXR-UAS-bla, beta-lactamase ratio, 16 h; activation: stronger effect = higher value
In short: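 Read-out: beta-lactamase reporter fluorescence with CCF4 substrate in GeneBLAzer FXR-UAS-bla HEK293T cells, after 16 h compound exposure at 37 C. Response scaled between DMSO basal (0%) and chenodeoxycholic acid at 100 uM (100%).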

[2] = molecular target: Peroxisome proliferator-activated receptor delta (Homo sapiens) (UniProt Q03181); assay: qHTS assay for small molecule agonists of peroxisome proliferator-activated receptor delta signaling (AID 588534; calls by dose curve;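 also: 0% = DMSO basal wells and 100% = positive control agonist at 10 µM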)
In short: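 Agonist-mode beta-lactamase reporter readout (CCF4 dye, 2 h at RT) after 18 h at 37 °C exposure to a titration; Hill-equation fitting gave EC50 and maximal response.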

[3] = qHTS for Inhibitors of the Functional Ribonucleoprotein Complex (vRNP) of Lassa (LASV) Arenavirus: LASV Primary Screen - GLuc reporter signal (AID 1347082; calls by dose curve; tested in HEK293 reporter line; also: series mostly up to about 57 µM; % is scaled to controls: 0 for no effect and ±100 for the full control effect; nearly all actives have a fitted effect of over 60% in size)
[4] = qHTS for Inhibitors of the Functional Ribonucleoprotein Complex (vRNP) of Lassa (LASV) Arenavirus: Viability assay - alamar blue signal for LASV Primary Screen (AID 1347083; calls by dose curve; tested in HEK293 reporter line; also: series mostly up to about 57 µM; % is scaled to controls: 0 for no effect and ±100 for the full control effect; nearly all actives have a fitted effect of over 80% in size)
[5] = qHTS for Inhibitors of the Functional Ribonucleoprotein Complex (vRNP) of Lymphocytic Choriomeningitis Arenaviruses (LCMV): Viability assay - alamar blue signal for LCMV Primary Screen (AID 1347085; calls by dose curve; tested in HEK293 reporter line; also: series mostly up to about 57 µM; % is scaled to controls: 0 for no effect and ±100 for the full control effect; nearly all actives have a fitted effect of over 80% in size)
[6] = molecular target: Nucleoprotein (Lymphocytic choriomeningitis virus (strain Armstrong)) (UniProt P09992); assay: qHTS for Inhibitors of the Functional Ribonucleoprotein Complex (vRNP) of Lymphocytic Choriomeningitis Arenaviruses (LCMV): LCMV Primary Screen - GLuc reporter signal (AID 1347086; calls by dose curve; also: series mostly up to about 57 µM; % is scaled to controls: 0 for no effect and ±100 for the full control effect; nearly all actives have a fitted effect of over 70% in size)
[7] = molecular target: Alpha-galactosidase (Coffea arabica) (UniProt Q42656); assay: Counterscreen for Glucocerebrosidase Inhibitors: qHTS Assay for Coffee Bean alpha-Galactosidase at pH 4.5 (AID 957);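 also: series mostly up to about 77 µM; plate controls were enzyme alone for no effect and no enzyme for full effect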
In short: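 Fluorogenic qHTS at pH 4.5 (citrate buffer with Tween-20): 2 nM enzyme, 80 uM 4-MU-alpha-galactoside substrate, compound titrated 0.7 nM to 77 uM, 20 min room temperature. Glycine/NaOH stop; 4-MU read Ex 365/Em 440; Hill-equation AC50 against no-enzyme and enzyme controls.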

[8] = molecular target: Alpha-galactosidase (Coffea arabica) (UniProt Q42656); assay: Counterscreen for Glucocerebrosidase Inhibitors: qHTS Assay for Coffee Bean alpha-Galactosidase at pH 5.9 (AID 998);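 also: plate controls were uninhibited enzyme for no effect and no-enzyme basal signal for full effect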
In short: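 Enzyme 2 nM + cpd (0.7 nM–77 uM titration) + 4-MU-alpha-Gal 80 uM, pH 5.9 citrate/Tween-20, RT 20 min, NaOH/glycine stop pH 10, fluor 365/440. Normalized to no-enzyme and full-activity controls; Hill-fit AC50.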

[9] = Inducers of the Endoplasmic Reticulum Stress Response (ERSR) in human glioma: Validation (AID 504836); also: 0% is about no effect
In short: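 Stably transfected U87-MG glioma cells carrying a GRP78-based luciferase sensor; 16 h compound incubation. Luminescence end-point read 10 min after Bright-Glo addition at room temperature.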

[10] = molecular target: Estrogen receptor (Homo sapiens) (UniProt P03372); assay: qHTS assay for small molecule antagonists of estrogen receptor alpha signaling (AID 588513; active = well fitted curve in the direction sought with a large enough effect in the signal ratio, with a control signal flat, not every such curve was filed as active; the % refers to the signal ratio; also: % is scaled to controls: 0 for no effect and ±100 for the full control effect)
In short: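 Beta-lactamase reporter, antagonist mode, HEK 293 GripTite cells; 0.5nM E2 stimulus, 18 h, 37 C; CCF4 dye 2 h RT; fluorescence. IC50 and efficacy from Hill fits, normalized to E2 and DMSO.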

[11] = molecular target: Estrogen receptor (Homo sapiens) (UniProt P03372); assay: qHTS assay for small molecule agonists of estrogen receptor alpha signaling (AID 588514; calls by dose curve;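 also: 0% = vehicle only and 100% = reference agonist; nearly all actives have a fitted effect of over 70% in size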)
In short: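 EC50 and efficacy came from Hill fits of beta-lactamase reporter signal (CCF4 dye, 2 h at room temperature) scaled between DMSO and 20 nM 17-beta-estradiol. Agonist mode: HEK293 ER-alpha-UAS-bla cells in charcoal/dextran-stripped serum medium, 18 h compound exposure at 37 C.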

[12] = molecular target: Glucocorticoid receptor (Homo sapiens) (UniProt P04150); assay: qHTS assay for small molecule agonists of glucocorticoid receptor signaling (AID 588532; active = well fitted curve in the direction sought with a large enough effect in the signal ratio, with a control signal flat; the % refers to the signal ratio;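 also: 100% = dexamethasone at 0.1 µM and 0% = DMSO only wells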); conditions: HeLa MMTV-bla, beta-lactamase ratio, agonist, 18 h; stronger effect = higher value; percent of dexamethasone control, DMSO zero
In short: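 Cells were plated and rested 3-5 h at 37 C, compounds were added in titration and incubated 18 h, then CCF4 substrate was loaded for 2 h at RT before reading blue/green fluorescence. EC50 came from Hill-equation fitting.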

[13] = molecular target: Glucocorticoid receptor (Homo sapiens) (UniProt P04150); assay: qHTS assay for small molecule antagonists of glucocorticoid receptor signaling (AID 588533; active = well fitted inhibition curve with a large enough effect in the signal ratio, with a control signal flat, not every such curve was filed as active; the % refers to the signal ratio;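 also: cells stimulated with 2 nM dexamethasone as agonist; % is scaled to controls: 0 for no effect and ±100 for the full control effect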)
In short: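 Antagonist-mode qHTS: compound titrations added to GRE-bla HeLa cells, then dexamethasone 2 nM final; 18 h, 37 C. CCF4 FRET fluorescence normalized to dexamethasone and DMSO; IC50 from Hill fit.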

[14] = qHTS assay for small molecule antagonists of peroxisome proliferator-activated receptor delta signaling (AID 588535; active = well fitted inhibition curve with a large enough effect in the signal ratio, with a control signal flat, not every such curve was filed as active; the % refers to the signal ratio;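 as to max response: cells co-treated with a PPAR-delta agonist as stimulator during compound exposure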); conditions: HEK293T PPARd-UAS-bla, beta-lactamase FRET ratio, 18 h; 460 nm channel
In short: (§1)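 Fluorescence from CCF4-loaded GeneBLAzer PPAR-delta-UAS-bla HEK293T cells (2 hrs RT loading) quantified reporter inhibition after an 18 hr, 37 C compound exposure across a titration.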

[15] = molecular target: Peroxisome proliferator-activated receptor delta (Homo sapiens) (UniProt Q03181); assay: as above
In short: as §1

[16] = molecular target: Peroxisome proliferator-activated receptor gamma (Homo sapiens) (UniProt P37231); assay: qHTS assay for small molecule agonists of peroxisome proliferator-activated receptor gamma signaling (AID 588536; active = well fitted curve in the direction sought with a large enough effect in the signal ratio, with a control signal flat, not every such curve was filed as active; the % refers to the signal ratio;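 also: 0% = DMSO basal wells and 100% = rosiglitazone at 2 µM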)
In short: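 Beta-lactamase reporter read-out: CCF4 fluorescence (ex 405, em 460/530 nm) after 2 h at RT. HEK293 GeneBLAzer cells were treated for 16 h at 37 C. Hill fits gave EC50 and efficacy versus 2 uM rosiglitazone (100%) and DMSO (0%).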

[17] = qHTS assay for small molecule agonists of retinoid X receptor alpha signaling (AID 588544; calls by dose curve;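 as to activation: 0% = DMSO basal wells and 100% = reference agonist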); conditions: HEK293T RXRa-UAS-bla, beta-lactamase reporter, 18 h; 530 nm emission
[18] = molecular target: Retinoic acid receptor RXR-alpha (Homo sapiens) (UniProt P19793); assay: as above
[19] = molecular target: Thyroid hormone receptor beta (Homo sapiens) (UniProt P10828); assay: qHTS assay for small molecule agonists of thyroid hormone receptor beta signaling (AID 588545; calls by dose curve)
In short: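 In this cell-based screen, titrated compounds act on HEK 293 cells held in medium with 2% charcoal/dextran FBS, NEAA and pyruvate for 18 hrs at 37 C. Responses are expressed relative to T3 (10 nM) as 100% and basal DMSO as 0%.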

[20] = qHTS assay for small molecule antagonists of retinoid X receptor alpha signaling (AID 588546; active = well fitted inhibition curve with a large enough effect in the signal ratio, with a control signal flat, not every such curve was filed as active; the % refers to the signal ratio;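 also: cells stimulated with 9-cis-retinoic acid as agonist; % is scaled to controls: 0 for no effect and ±100 for the full control effect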); conditions: HEK293T RXRa-UAS-bla, beta-lactamase ratio, antagonist mode; measured here: W530 green channel, cytotoxicity proxy
In short: (§2)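 Beta-lactamase reporter inhibition, read as CCF4 fluorescence ratio (ex 405, em 460/530 nm) after 2 h at RT. HEK293T UAS-bla cells, 2500/well, were stimulated with 9-cis-RA at 500 or 100 nM final alongside test compound for 18 h at 37 C.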

[21] = molecular target: Retinoic acid receptor RXR-alpha (Homo sapiens) (UniProt P19793); assay: as above; conditions: HEK293T RXRa-UAS-bla, beta-lactamase ratio, antagonist mode
In short: as §2

[22] = molecular target: Thyroid hormone receptor beta (Homo sapiens) (UniProt P10828); assay: qHTS assay for small molecule antagonists of thyroid hormone receptor beta signaling (AID 588547; active = well fitted inhibition curve with a large enough effect in the signal ratio, with a control signal flat, not every such curve was filed as active; the % refers to the signal ratio;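 also: cells stimulated with 0.4 nM T3 agonist during compound exposure; series mostly up to about 77 µM; % is scaled to controls: 0 for no effect and ±100 for the full control effect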); conditions: TR-UAS-bla HEK293, beta-lactamase ratio, antagonist mode, 18 h
In short: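 TR-UAS-bla GripTite HEK293 cells in 2% charcoal/dextran FBS medium; compounds 0.59 nM to 92 uM with T3 at 0.4nM final, 18 h at 37 C. Beta-lactamase read by CCF4 fluorescence (460/530 nm); Hill fits gave IC50 and efficacy.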

[23] = qHTS assay for small molecule agonists of the antioxidant response element (ARE) signaling pathway (AID 651741; active = well fitted activation curve with a large enough effect in the signal ratio; the % refers to the signal ratio; also: % of control where 0% means no effect)
In short: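 Stably integrated ARE-beta-lactamase reporter HepG2 cells; 16 h compound incubation, 37 C; LiveBLAzer FRET substrate 2 h at room temperature; fluorescence intensity.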

[24] = qHTS assay for small molecule activators of the p53 signaling pathway (AID 651743; active = well fitted activation curve with a large enough effect in the signal ratio, not every such curve was filed as active; the % refers to the signal ratio; also: series mostly up to about 92 µM; % of control where 0% means no effect); conditions: HCT-116 p53RE-bla, beta-lactamase FRET ratio, 16 h; activation: stronger effect = higher value
In short: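 Following 16 hours of compound exposure at 37 C, HCT-116 cells bearing the p53RE-bla reporter were loaded with LiveBLAzer B/G FRET substrate for 2 hours at room temperature and fluorescence intensity was recorded.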

[25] = qHTS assay for environmental chemicals that activate the Aryl hydrocarbon Receptor (AhR) signaling pathway (AID 651777); conditions: 1A2-DRE human hepatoma cells, luciferase, 24 h; activation: stronger effect = higher value; also: % of control where 0% means no effect; nearly all actives have a fitted effect of over 15% in size
In short: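 AhR activation is scored as a rise in luciferase from a stable DRE–CYP1A2 promoter construct in human hepatoma cells. Treatment lasts 24 hr at 37 C; detection uses One-Glo after 30 min at room temperature.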

[26] = molecular target: Peroxisome proliferator-activated receptor alpha (Homo sapiens) (UniProt Q07869); assay: qHTS assay for small molecule agonists of the peroxisome proliferator-activated receptor alpha (PPARalpha) signaling pathway (AID 651778); conditions: PathHunter PPARalpha complementation, chemiluminescence, 6 h; stronger effect = higher value; also: % of control where 0% means no effect
In short: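 Enzyme-fragment complementation assay in which ligand-bound PPARalpha translocates and forms an active enzyme that generates chemiluminescence. Cells were plated overnight, exposed to compound for 6 hr at 37 C, and then given detection reagent for 60 min at room temperature.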

[27] = qHTS assay for small molecule agonists of the antioxidant response element (ARE) signaling pathway measured by Nrf2-dependant transcriptional activity (AID 720636; active = well fitted curve in the direction sought with a large enough effect in the repeat runs; an effect the other way counts as inactive or inconclusive;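 also: HepG2 cells with an ARE-driven luciferase reporter; % of control where 0% means no effect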)
In short: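 First, ARE-luc HepG2 cells attached for 6 hr at 37 C in 1% dialyzed FBS medium. Next, compound or DMSO was added and incubated 16 hr. Finally, ONE-Glo reagent was added and luminescence measured after 30 min.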

[28] = qHTS assay for small molecule agonists of the antioxidant response element (ARE) signaling pathway measured by Nrf2-dependant transcriptional activity - cell viability counter screen (AID 720653; active = well fitted curve in the direction sought with a large enough effect in the repeat runs; an effect the other way counts as inactive or inconclusive; also: % is scaled to controls: 0 for no effect and ±100 for the full control effect); conditions: ARE-bla HepG2 viability, CellTiter-Glo ATP luminescence, 16 h; max response: stronger effect = lower value
In short: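 ARE-bla HepG2 cells treated with compounds for 16 h at 37C; this counter screen measures viability as intracellular ATP by CellTiter-Glo luminescence after 30 min at room temperature.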

[29] = qHTS assay for cell viability of HEK293 cells (AID 743288); conditions: ATP luminescence (CellTiter-Glo), 18 h; max response: stronger effect = lower value; also: % is scaled to controls: 0 for no effect and ±100 for the full control effect; nearly all actives have a fitted effect of over 50% in size
In short: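 ATP luminescence (CellTiter-Glo) reports metabolically competent cell number after parental HEK293 cells, 2,000/well, were treated with DMSO-dissolved compounds for 18 h at 37 C; reagent incubation 30 min, room temperature.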

[30] = qHTS assay for cell viability of the p53RE-bla HCT-116 cell line (AID 743292); also: % is scaled to controls: 0 for no effect and ±100 for the full control effect; nearly all actives have a fitted effect of over 55% in size
In short: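 Quantitative high-throughput format: compounds in DMSO were pinned onto p53RE-bla HCT-116 cells (4,000/well) and incubated 16 h at 37 C. Total intracellular ATP, read by CellTiter-Glo luminescence, reflects viable cell number.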

[31] = molecular target: Nuclear receptor subfamily 1 group I member 2 (Rattus norvegicus) (UniProt Q9R1A7); assay: qHTS assay for small molecule activators of the rat pregnane X receptor (rPXR) signaling pathway (AID 651751; call rule not given here; also: 0% is about no effect); conditions: rPXR reporter cells, luciferase (One-Glo), 24 h
[32] = qHTS assay for small molecule activators of the human pregnane X receptor (PXR) signaling pathway (AID 720659; call rule not given here; also: 0% is about no effect)
[33] = molecular target: Ubiquitin carboxyl-terminal hydrolase 1 (Homo sapiens) (UniProt O94782); assay: Inhibitors of USP1/UAF1: Pilot qHTS (AID 504865);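 also: rhodamine fluorescence freed from ubiquitin-rhodamine substrate followed over time; top concentration of the series differs between compounds; % is scaled to controls: 0 for no effect and ±100 for the full control effect; nearly all actives have a fitted effect of over 35% in size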
In short: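 1nM USP1/UAF1 + cpd, 15 min RT; start w/ Ub-Rho 150nM final; kinetic FL 480/540 nm, 6 reads q60 s. Buffer 50mM HEPES pH 7.8, 0.5mM EDTA, 1mM TCEP, 0.01% Tween-20, 0.1 mg/ml BSA.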

Chain of Alpha-galactosidase (Coffea arabica) (Q42656 whole entry, looked up): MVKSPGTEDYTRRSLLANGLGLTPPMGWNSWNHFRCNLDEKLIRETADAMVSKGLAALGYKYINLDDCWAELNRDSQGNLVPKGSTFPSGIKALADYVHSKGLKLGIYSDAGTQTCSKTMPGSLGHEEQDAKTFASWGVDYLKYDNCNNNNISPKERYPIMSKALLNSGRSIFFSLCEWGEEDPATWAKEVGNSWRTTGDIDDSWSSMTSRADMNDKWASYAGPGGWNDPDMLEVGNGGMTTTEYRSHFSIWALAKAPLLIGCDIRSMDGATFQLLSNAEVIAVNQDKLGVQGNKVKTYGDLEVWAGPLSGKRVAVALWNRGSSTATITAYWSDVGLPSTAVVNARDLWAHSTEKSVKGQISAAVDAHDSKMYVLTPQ
Chain of Bile acid receptor (Homo sapiens) (Q96RI1 whole entry, looked up): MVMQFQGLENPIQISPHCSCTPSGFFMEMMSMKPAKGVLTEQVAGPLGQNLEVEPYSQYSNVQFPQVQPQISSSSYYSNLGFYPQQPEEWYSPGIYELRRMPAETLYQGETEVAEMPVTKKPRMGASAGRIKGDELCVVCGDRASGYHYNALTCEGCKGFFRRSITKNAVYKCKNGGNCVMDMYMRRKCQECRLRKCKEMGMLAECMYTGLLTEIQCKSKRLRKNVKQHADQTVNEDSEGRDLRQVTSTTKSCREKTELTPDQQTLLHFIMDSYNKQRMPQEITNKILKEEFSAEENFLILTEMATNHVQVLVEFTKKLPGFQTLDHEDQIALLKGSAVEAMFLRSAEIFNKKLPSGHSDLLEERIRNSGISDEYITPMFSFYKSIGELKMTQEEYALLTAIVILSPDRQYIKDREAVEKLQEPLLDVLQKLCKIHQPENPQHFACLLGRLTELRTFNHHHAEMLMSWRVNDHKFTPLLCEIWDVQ
Chain of Peroxisome proliferator-activated receptor delta (Homo sapiens) (Q03181 whole entry, looked up): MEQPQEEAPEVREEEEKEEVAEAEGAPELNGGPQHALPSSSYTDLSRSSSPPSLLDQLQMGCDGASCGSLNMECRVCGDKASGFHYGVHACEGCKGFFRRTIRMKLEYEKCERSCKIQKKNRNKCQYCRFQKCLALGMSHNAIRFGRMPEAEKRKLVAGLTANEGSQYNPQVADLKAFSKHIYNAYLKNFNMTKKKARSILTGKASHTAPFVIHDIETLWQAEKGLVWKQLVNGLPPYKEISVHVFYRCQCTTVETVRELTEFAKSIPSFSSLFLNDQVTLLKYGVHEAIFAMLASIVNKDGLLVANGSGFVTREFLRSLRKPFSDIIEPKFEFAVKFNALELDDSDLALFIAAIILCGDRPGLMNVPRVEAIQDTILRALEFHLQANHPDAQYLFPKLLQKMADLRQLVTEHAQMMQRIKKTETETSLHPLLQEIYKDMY
Chain of Nucleoprotein (Lymphocytic choriomeningitis virus (strain Armstrong)) (P09992 whole entry, looked up): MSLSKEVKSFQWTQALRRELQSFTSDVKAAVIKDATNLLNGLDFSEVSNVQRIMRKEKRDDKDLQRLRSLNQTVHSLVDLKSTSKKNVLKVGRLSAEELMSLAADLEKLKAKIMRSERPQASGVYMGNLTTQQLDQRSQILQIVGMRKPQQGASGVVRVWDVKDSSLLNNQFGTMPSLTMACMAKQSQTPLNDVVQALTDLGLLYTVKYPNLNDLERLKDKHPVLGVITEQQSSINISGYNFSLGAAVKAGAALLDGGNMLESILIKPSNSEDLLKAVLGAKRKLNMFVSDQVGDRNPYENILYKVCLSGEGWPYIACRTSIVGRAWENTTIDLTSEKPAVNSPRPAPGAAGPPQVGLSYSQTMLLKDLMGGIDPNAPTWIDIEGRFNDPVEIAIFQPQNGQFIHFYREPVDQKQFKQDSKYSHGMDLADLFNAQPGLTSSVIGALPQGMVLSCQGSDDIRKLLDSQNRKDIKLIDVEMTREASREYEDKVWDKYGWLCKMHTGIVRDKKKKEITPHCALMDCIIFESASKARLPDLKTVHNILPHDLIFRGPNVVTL
Chain of Retinoic acid receptor RXR-alpha (Homo sapiens) (P19793 whole entry, looked up): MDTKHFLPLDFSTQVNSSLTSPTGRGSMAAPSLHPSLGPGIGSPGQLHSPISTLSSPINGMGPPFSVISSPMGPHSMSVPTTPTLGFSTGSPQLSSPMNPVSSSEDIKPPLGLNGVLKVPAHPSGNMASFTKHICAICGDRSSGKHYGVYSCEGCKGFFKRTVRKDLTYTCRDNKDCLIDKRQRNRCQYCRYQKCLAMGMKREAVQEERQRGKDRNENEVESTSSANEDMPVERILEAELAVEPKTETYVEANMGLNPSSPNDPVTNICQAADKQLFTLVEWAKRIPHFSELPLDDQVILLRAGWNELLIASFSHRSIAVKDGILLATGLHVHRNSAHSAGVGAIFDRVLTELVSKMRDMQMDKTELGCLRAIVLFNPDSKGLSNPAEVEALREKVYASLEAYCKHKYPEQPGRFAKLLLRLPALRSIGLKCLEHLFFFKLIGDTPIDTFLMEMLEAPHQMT
Chain of Glucocorticoid receptor (Homo sapiens) (P04150 whole entry, looked up): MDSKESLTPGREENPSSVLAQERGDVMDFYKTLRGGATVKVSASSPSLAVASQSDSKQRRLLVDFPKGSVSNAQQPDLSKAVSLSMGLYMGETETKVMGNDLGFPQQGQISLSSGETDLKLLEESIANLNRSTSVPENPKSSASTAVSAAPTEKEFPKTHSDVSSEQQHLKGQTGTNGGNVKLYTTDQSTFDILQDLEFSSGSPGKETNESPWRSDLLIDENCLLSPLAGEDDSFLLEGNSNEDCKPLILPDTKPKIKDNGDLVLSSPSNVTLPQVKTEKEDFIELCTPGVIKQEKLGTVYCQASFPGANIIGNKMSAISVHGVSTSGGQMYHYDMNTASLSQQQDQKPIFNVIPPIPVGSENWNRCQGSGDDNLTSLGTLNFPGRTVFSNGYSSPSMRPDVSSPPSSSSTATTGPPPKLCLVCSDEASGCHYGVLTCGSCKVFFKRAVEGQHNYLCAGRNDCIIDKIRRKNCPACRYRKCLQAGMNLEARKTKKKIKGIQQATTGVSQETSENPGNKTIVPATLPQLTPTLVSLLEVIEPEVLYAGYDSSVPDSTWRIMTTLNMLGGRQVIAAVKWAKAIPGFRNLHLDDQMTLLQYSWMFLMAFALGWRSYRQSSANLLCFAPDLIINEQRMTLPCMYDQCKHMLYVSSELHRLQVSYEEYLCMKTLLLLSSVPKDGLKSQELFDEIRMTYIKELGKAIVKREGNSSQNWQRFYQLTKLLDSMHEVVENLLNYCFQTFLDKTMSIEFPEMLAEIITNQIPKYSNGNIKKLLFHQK
Chain of Thyroid hormone receptor beta (Homo sapiens) (P10828 whole entry, looked up): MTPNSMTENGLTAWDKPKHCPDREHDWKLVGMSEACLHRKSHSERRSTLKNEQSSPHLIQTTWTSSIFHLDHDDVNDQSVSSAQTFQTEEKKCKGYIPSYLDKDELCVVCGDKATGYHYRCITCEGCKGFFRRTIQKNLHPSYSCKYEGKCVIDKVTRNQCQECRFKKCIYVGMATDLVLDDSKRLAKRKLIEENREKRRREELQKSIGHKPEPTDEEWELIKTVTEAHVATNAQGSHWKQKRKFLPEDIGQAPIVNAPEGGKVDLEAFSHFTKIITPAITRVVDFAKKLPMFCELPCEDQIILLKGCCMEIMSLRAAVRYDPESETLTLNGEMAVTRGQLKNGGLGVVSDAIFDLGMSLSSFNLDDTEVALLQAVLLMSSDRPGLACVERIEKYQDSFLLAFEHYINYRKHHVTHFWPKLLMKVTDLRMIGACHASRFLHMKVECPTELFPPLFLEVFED
Chain of Estrogen receptor (Homo sapiens) (P03372 whole entry, looked up): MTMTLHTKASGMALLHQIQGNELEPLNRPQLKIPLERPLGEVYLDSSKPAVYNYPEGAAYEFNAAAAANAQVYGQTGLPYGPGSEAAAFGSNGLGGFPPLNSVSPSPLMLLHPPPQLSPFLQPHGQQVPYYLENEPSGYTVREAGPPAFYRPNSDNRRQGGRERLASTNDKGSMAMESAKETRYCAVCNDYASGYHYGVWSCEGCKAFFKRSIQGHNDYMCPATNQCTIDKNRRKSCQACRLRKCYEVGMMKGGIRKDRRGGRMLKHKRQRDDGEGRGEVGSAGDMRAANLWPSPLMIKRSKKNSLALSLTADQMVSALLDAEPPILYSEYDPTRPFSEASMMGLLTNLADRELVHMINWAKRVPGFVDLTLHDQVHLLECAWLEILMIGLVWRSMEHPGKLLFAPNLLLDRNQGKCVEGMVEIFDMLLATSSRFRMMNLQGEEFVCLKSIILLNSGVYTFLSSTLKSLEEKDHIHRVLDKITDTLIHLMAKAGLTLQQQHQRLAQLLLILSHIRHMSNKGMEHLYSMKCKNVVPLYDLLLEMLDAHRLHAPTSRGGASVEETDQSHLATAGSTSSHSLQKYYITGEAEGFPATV
Chain of Nuclear receptor subfamily 1 group I member 2 (Rattus norvegicus) (Q9R1A7 whole entry, looked up): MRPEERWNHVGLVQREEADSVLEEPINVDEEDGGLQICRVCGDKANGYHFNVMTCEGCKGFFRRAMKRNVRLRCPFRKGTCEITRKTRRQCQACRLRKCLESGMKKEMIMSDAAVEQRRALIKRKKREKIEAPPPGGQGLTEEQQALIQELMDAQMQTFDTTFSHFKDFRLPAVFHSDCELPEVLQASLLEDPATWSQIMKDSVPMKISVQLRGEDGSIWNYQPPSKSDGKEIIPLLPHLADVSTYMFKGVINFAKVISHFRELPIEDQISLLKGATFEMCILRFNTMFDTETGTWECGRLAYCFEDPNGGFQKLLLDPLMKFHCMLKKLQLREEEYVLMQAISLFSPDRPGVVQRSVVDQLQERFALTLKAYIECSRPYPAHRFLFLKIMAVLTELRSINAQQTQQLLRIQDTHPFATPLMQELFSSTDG

CCCCCC1CCC(=O)O1 (stereo not given)
inactive: activation [1] 0.301% | Potency [2] | Potency [3] | Potency [4] | Potency [5] | Potency [6]

Brc1ccc([C@H]2CN3CCSC3=N2)cc1
inactive: outcome [7] | outcome [8] | outcome [9] | Potency [3] | Potency [4] | Potency [5] | Potency [6]

CN1CCc2cc(NC(=O)Nc3cccnc3)ccc21
inactive: outcome [7] | outcome [8] | outcome [9] | Potency [3] | Potency [4] | Potency [5] | Potency [6]

C[C@H]1O[C@H](OC2[C@@H](O)[C@@H](O)C(O)[C@H](O)[C@H]2O)[C@@H](N)C[C@@H]1N=C(N)C(=O)O (stereo not given in full)
-16.5%: max response [14]
-7.18%: max response [17]
-6.74%: max response [20]
inactive: Potency [10] | Potency [11] | activation [12] -3.89% | Potency [13] | Potency [2] | outcome [15] | outcome [16] | outcome [18] | Potency [19] | max response [21] -1.33% | activity change % (negative = inhibition) [22] 1.51% | Potency [23] | activation [24] 0.472% | activation [25] -0.0561% | max response [26] -0.85% | Potency [27] | max response [28] 3.51% | max response [29] 0.169% | outcome [30] | Potency [3] | Potency [4] | Potency [5] | Potency [6] | max response [31] -0.488% | outcome [32]

Nc1ccc2c3c(cccc13)C(=O)NC2=O
inactive: outcome [7] | outcome [8] | outcome [9] | Potency [3] | Potency [4] | Potency [5] | Potency [6]

C/C=C/C=C/CCCCCCCO
inactive: activation [1] -0.999% | Potency [2] | Potency [3] | Potency [4] | Potency [5] | Potency [6]

NCCNC(=O)c1ncsc1-c1cccc(F)c1
inactive: outcome [7] | outcome [8] | outcome [9] | Potency [3] | Potency [4] | Potency [5] | Potency [6]

c1ccc2c(c1)CN1CCCC1=N2
inactive: Potency [33] | Potency [3] | Potency [4] | Potency [5] | Potency [6]

NC(N)=[N+]1CCc2ccccc2C1
inactive: outcome [7] | outcome [8] | outcome [9] | Potency [3] | Potency [4] | Potency [5] | Potency [6]

COCCOCCOCCOC
inactive: activation [1] 4.16% | Potency [3] | Potency [4] | Potency [5] | Potency [6]
